Most compounds without a hit are left out; they make up all but 2.6% or so of the library.
KKLEB cytotox: reduces viability of KKLEB cystic fibrosis airway cells. actives 0.36% (n = 360,000). AID 602141. activity change (cytotoxicity), % at 5 µM. KKLEB CF airway cells viability, ATPlite luminescence, overnight; stronger effect = lower value; cells stimulated with P. aeruginosa culture filtrate;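 active means corrected activity change at or below -50% at 5 µM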
CF NFkB inh: cystic fibrosis NF-kB activation inhibition | KKLEB NF-kB-GFP reporter, PAF-induced, GFP fluorescence overnight | actives 0.86% (n = 360,000) | inhibition, % at 5 µM;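 active means at least 50% inhibition at 5 µM, scaled per plate between neutral and stimulator controls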;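 further: PAF is a Pseudomonas aeruginosa culture filtrate used as stimulus; plate controls were PAF-stimulated DMSO wells for no effect and unstimulated DMSO wells for full effect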
TROY signal inh: blocks TROY-dependent signaling in reporter cells; Q293 LMP1-TROYcd NF-kB luciferase reporter, 4 h; inhibition, % at 10 µM; actives 0.98% (n = 360,000); AID 1347056;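 active means compounds whose plate-normalised and pattern-corrected inhibition of the luciferase reporter signal at the single screening dose is 50% or more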
LGR2 antag: inhibitors of bursicon-induced Drosophila LGR2 receptor cAMP signaling | HEK293 LGR2, CRE-luciferase, bursicon-stimulated, 4 h | inhibition, % at 9.99 µM | actives 0.35% (n = 380,000) | AID 720647;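 active means drop in luminescence signal, shown as inhibition above about 50% in the replicate tests, limit read from the data, passing the limit was not always enough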;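 further: agonist challenge used bursicon conditioned medium at about half maximal strength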
TWEAK-Fn14 inh: blocks TWEAK-Fn14 interaction in a reporter cell assay; TWEAK-stimulated Fn14 reporter cells, luciferase luminescence, 8 h; inhibition, % at 10 µM; actives 2% (n = 360,000); in the data active means inhibition above about 50%
EWS-Fli block: EWS/Fli transcriptional activity inhibition; A673 NR0B1-luciferase reporter, viability-normalised; inhibition, % at 12.6 µM; actives 0.67% (n = 350,000);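 active means mean inhibition of at least 50% after viability correction, with every replicate also passing that limit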;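 further: firefly luciferase signal divided by Alamar Blue viability fluorescence both relative to DMSO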
* = called active by the depositor; ? = inconclusive; nt = not tested or not shown.

SMILES	KKLEB cytotox	CF NFkB inh	TROY signal inh	LGR2 antag	TWEAK-Fn14 inh	EWS-Fli block
CC1CC(C)C(=NNC(N)=O)C(C(O)CC2CCC(=O)NC2=O)C1 (stereo unspecified)	-6	54*	24	?	-8	9
COc1ccccc1C(=O)N1CCN(Cc2ccc3c(c2)OCO3)CC1	-9	15	3	nt	-28	nt
Cc1nc(SCC(=O)c2ccc(F)c(F)c2)[nH]c(=O)c1Oc1ccc(F)cc1	12	-6	9	2	10	10
CCOC(=O)C1(Cc2cccc(OC)c2)CCCN(C(=O)c2ccc(OC)o2)C1 (stereo unspecified)	13	-40	-96	-56	98*	nt
O=C(c1ccco1)N1CCN(C(=O)C2CCCc3c2[nH]c2ccc(Cl)cc32)CC1 (stereo unspecified)	5	-23	nt	nt	66*	nt
CCNC(=O)C[C@H]1CC[C@H]2[C@@H](COC[C@@H](O)CN2C(=O)C2CCOCC2)O1	nt	nt	nt	-3	nt	0
Cc1nc2ccc(NC(=O)N3CCCCC3)cc2nc1C	-6	3	50*	nt	21	nt
CN(C)CCNC(=O)C(=O)c1c(-c2ccccc2)cc2ccccn12	-22	-8	-1	16	17	-3
CCOc1ccccc1C1CC(=O)Nc2cc3c(cc21)OCCO3 (stereo unspecified)	-34	20	23	nt	17	nt
Cn1cnc([N+](=O)[O-])c1Oc1ccccc1	12	22	3	10	15	19
CC(=O)c1ccccc1-c1csc2ncnc(Sc3nnnn3C)c12	-27	43	-11	14	33	8
CNC(=O)c1cc(Oc2ccc(NC(=O)Nc3ccc(Cl)c(C(F)(F)F)c3)cc2)ccn1	-12	75*	62*	nt	84*	22
CN1[C@@H]2Cn3c(ccc(-c4ccccc4)c3=O)[C@H]1[C@@H](C(=O)NC1CCCCC1)[C@@H]2CO	nt	nt	nt	-4	nt	8
Cc1cccc(CN(C)C[C@H]2OCc3cn(nn3)CCCC(=O)N([C@H](C)CO)C[C@@H]2C)c1	nt	nt	nt	-2	nt	1
COCCN(Cc1nc(-c2ccc(-c3ccccc3)cc2)oc1C)C(C)C	-5	7	-25	-86	78*	-70
Cc1ccc(S(=O)(=O)Nc2ccc3c(c2)C(=O)N([C@H](C)CO)C[C@@H](C)[C@@H](CN(C)C(=O)Nc2ccccc2)OCCCC[C@@H](C)O3)cc1	nt	nt	nt	16	nt	9
COc1ccccc1CNc1ccc2c(c1)CCC2	-4	-3	47	-29	66*	-15
COc1cc(OC)cc(-c2cc3cc4c(cc3cn2)OCO4)c1	-38	42	-62	nt	21	nt
Cc1ccccc1NC(=O)CCN1C(=O)CSC1=O	14	-7	-3	nt	-6	nt
C[C@H](CO)N1C[C@H](C)[C@@H](CN(C)S(=O)(=O)c2cn(C)cn2)Oc2ccc(NC(=O)CCC(F)(F)F)cc2CC1=O	nt	nt	nt	-9	nt	3
Cn1cnc([N+](=O)[O-])c1S(=O)(=O)Oc1cccc2ccccc12	-79*	86*	74*	18	67*	50
O=C(NC(c1ccccc1)c1c(O)ccc2ccccc12)c1ccccc1Cl (stereo unspecified)	2	6	16	-8	21	nt
C[C@H]1CN([C@@H](C)CO)S(=O)(=O)c2ccc(C#Cc3cccnc3)cc2O[C@H]1CN(C)C(=O)Nc1ccc2c(c1)OCO2	nt	nt	nt	-6	nt	1
CN(CCCC(=O)N1CCCC(C(N)=O)C1)S(=O)(=O)c1ccc(F)cc1 (stereo unspecified)	-1	-12	-7	-2	68*	-4
Cc1ccc(CNc2nc(-c3cccnc3)nc3ccccc23)cc1	4	2	19	-7	-2	22
SMILES	KKLEB cytotox	CF NFkB inh	TROY signal inh	LGR2 antag	TWEAK-Fn14 inh	EWS-Fli block
O=[N+]([O-])c1cc(S(=O)(=O)N2CCCC2)ccc1N/N=C1/CCCc2ccccc21	-15	17	18	-12	64*	10
COc1ccc2c3c(n(C)c2c1)[C@@H](CO)N(C(=O)c1ccc(F)cc1)CC31CN(CC2CC2)C1	nt	nt	nt	1	nt	10
C[C@@H]1CN([C@H](C)CO)C(=O)c2cc(C#Cc3cccnc3)cnc2O[C@@H]1CN(C)C	nt	nt	nt	-22	nt	13
CO[C@@H]1CN(C)C(=O)c2cc(NC(=O)c3ccccc3)ccc2OC[C@@H](C)N(C(C)=O)C[C@H]1C	nt	nt	nt	-5	nt	-1
CCCc1cc(NCCCN2CCOCC2)n2c(nc3ccccc32)c1C#N	3	-31	nt	nt	82*	nt
C[C@@H]1CN([C@@H](C)CO)C(=O)c2cc(NS(=O)(=O)c3cccs3)ccc2O[C@H]1CN(C)Cc1ccc(C(=O)O)cc1	nt	nt	nt	2	nt	-6
CN1C(=O)/C(=C/c2cccc([N+](=O)[O-])c2)C(=O)N1c1ccccc1	-1	-2	-20	0	-5	18
CN(C)S(=O)(=O)c1cccc(NC(=O)CSc2ncnc3ccccc23)c1	-3	16	38	40	64*	0
CC(C)NC(=O)NC(=O)COc1ccc(Br)cc1Br	5	2	2	53*	33	-52
CN1C=C/C(=C\c2cc[n+](C)c3ccccc23)c2ccccc21	-29	56*	1	28	28	74*
CCn1c(SCC(=O)Nc2cccc(NC(C)=O)c2)nc2c([nH]c3ccccc32)c1=O	-52*	61*	-26	-16	17	13
COc1ccc(S(=O)(=O)N(C)C[C@H]2Oc3ccc(NC(=O)Cc4ccccc4)cc3CC(=O)N([C@@H](C)CO)C[C@H]2C)cc1	nt	nt	nt	-6	nt	-8
C[C@H]1CN([C@@H](C)CO)C(=O)c2cc(/C=C/c3ccccc3)cnc2O[C@@H]1CN(C)C(=O)C1CCC1	nt	nt	nt	-9	nt	-7
CCCC(=O)Nc1ccc2c(c1)C(=O)N(C)C[C@H](OC)[C@H](C)CN(C(C)=O)[C@H](C)CO2	nt	nt	nt	7	nt	1
CCn1c(/C=C2\C(=O)N(C(C)C)c3ccccc32)nc2ccccc2c1=O	1	-1	8	0	15	3
COc1ccc(-c2cc(CNC(=O)CCl)on2)cc1	5	-38	nt	7	76*	nt
CCC(C)C(NC(=O)CCC(=O)OCC(=O)[C@@]1(O)CCC2[C@@H]3CCC4=CC(=O)C=C[C@]4(C)C3[C@@H](O)C[C@@]21C)C(=O)O (stereo partly specified)	27	74*	11	6	-4	3
CN(C)c1ccc(CNc2ccc3c(c2)ncn3C(C)(C)C)cc1	-6	-20	87*	5	58*	1
CC(=O)Nc1cccc(C(=O)/C=C/c2ccc(/C=C/C(=O)c3cccc(NC(C)=O)c3)cc2)c1	nt	nt	nt	-4	nt	55*
O=C(Nc1nc2ccccc2s1)c1ccccc1	-19	-19	1	-13	50*	-25
Cc1ccc(Cn2ncc3c(N4CCN(CCc5ccccc5)CC4)ncnc32)cc1	12	-7	38	11	30	29
O=C(O)c1cc(N/N=C/c2cccc3ccccc23)ccc1Cl	0	-17	-19	-143	101*	-147
Cc1ccc(C(=O)Nc2nnc(-c3ccncc3)o2)cc1	-2	-5	-28	-20	-5	-6
Cc1ccccc1/C=C/C(=O)c1ccc([N+](=O)[O-])o1	nt	nt	nt	92*	nt	71*
Cc1[nH]n(-c2ccccc2)c(=O)c1N=Nc1c(O)cc(S(=O)(=O)N(C)C)c2ccccc12	-8	5	49	20	88*	-14

Screening data from PubChem BioAssay.
